# Test results taken from PubChem BioAssay (EPA / NIEHS).
# Results filed as inconclusive are left out. The source made the active and inactive calls. The calls were made as follows, unless noted: active = hit-call score of the fitted dose curve at least 0.9, where 1 is the maximum; inconclusive = response in the unintended direction; inactive = score below 0.9.
# Experiments:
# [1] = ATG_TAL_CIS: Attagene CIS-FACTORIAL HepG2 Assay for human TAL Basal Promoter (AID 2282966; active = hit-call score of the fitted dose curve at least 0.9, where 1 is the maximum; inactive = score below 0.9;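 also: background control endpoint measuring basal TAL promoter reporter mRNA not a specific factor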); settings: HepG2 Attagene cis-factorial TAL promoter reporter; actives raise or lower the signal
# Method in brief: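 Readout: reporter mRNA, fluorescence by CE. System: HepG2, transient multi-reporter transfection, endogenous TF activity. Exposure: 24 h. Analysis: bidirectional, DMSO-normalized; background control.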
# [2] = ATG_TGFb_CIS: Attagene CIS-FACTORIAL HepG2 Assay for human Transforming Growth Factor (TGF) (AID 2282967; active = hit-call score of the fitted dose curve at least 0.9, where 1 is the maximum; inactive = score below 0.9); settings: HepG2 Attagene CIS TGFb reporter, mRNA transcription; actives raise or lower the signal
# Method in brief: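 Multiplexed cis-reporter HepG2 system, 24 h treatment; mRNA induction read by fluorescence after RT-PCR and CE; DMSO negative control, bidirectional curve fitting.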
# [3] = ATG_VDRE_CIS: Attagene CIS-FACTORIAL HepG2 Assay for human Vitamin D Receptor Element (VDRE) (AID 2282968; active = hit-call score of the fitted dose curve at least 0.9, where 1 is the maximum; inactive = score below 0.9); settings: HepG2 VDRE cis-reporter transcription, actives raise or lower the signal
# Method in brief: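 Cell-based multiplexed reporter format in human liver HepG2 cells, 24 h post-dose. Fluorescence from capillary electrophoresis of reporter cDNA gives the signal, with DMSO as negative control and baseline.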
# [4] = biological target: Nuclear receptor subfamily 1 group I member 3 (Homo sapiens) (UniProt Q14994); test: ATG_CAR_TRANS: Attagene TRANS-FACTORIAL HepG2 Assay for human Constitutive Androstane Receptor (CAR) (AID 2282969); settings: HepG2 Attagene TRANS-FACTORIAL CAR reporter;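 also: activators raise reporter mRNA above DMSO so AC50 marks induction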
# Method in brief: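 HepG2 cells transiently transfected with GAL4-UAS reporter units; TRANS format reads activity of exogenous chimeric NR-Gal4 protein. After 24 h dosing, reporter mRNA quantified by RT-PCR, 6-FAM labelling and capillary electrophoresis; gain of signal fitted against DMSO.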
# [5] = biological target: Estrogen receptor (Homo sapiens) (UniProt P03372); test: ATG_ERa_TRANS: Attagene TRANS-FACTORIAL HepG2 Assay for human Estrogen Receptor alpha (ERa) (AID 2282970); settings: HepG2 Attagene TRANS ERa GAL4 reporter, mRNA
# Method in brief: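 Transactivation via ERa-Gal4 chimera in HepG2; 24 hour incubation; reporter mRNA detected by fluorescence RT-PCR and capillary electrophoresis.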
# [6] = biological target: X-box-binding protein 1 (Homo sapiens) (UniProt P17861); test: ATG_Xbp1_CIS: Attagene CIS-FACTORIAL HepG2 Assay for human X-box Binding Protein 1 (XBP1) (AID 2282972; active = hit-call score of the fitted dose curve at least 0.9, where 1 is the maximum; inactive = score below 0.9); settings: HepG2 XBP1 cis-element reporter, Attagene multiplex; actives raise or lower the signal
# Method in brief: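 HepG2 cells transiently transfected with cis-regulated multiple reporter transcription units; endogenous transcription factor activity measured 24 hours after chemical dosing. Reporter mRNA quantified by RT-PCR, 6-FAM primer extension, HpaI digestion and capillary electrophoresis; bidirectional fitting versus DMSO.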
# [7] = biological target: Glucocorticoid receptor (Homo sapiens) (UniProt P04150); test: ATG_GR_TRANS: Attagene TRANS-FACTORIAL HepG2 Assay for human Glucocorticoid Receptor (GR) (AID 2282978); settings: HepG2 Attagene TRANS GR reporter, mRNA transcription;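 also: activators score as hits since higher reporter transcript over DMSO is fitted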
# Method in brief: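 HepG2 cells transiently transfected with GAL4-UAS reporter units and exogenous GR-Gal4 chimera, dosed 24 h. Reporter mRNA by RT-PCR, FAM labeling, HpaI digest and capillary electrophoresis; gain-of-signal fit versus DMSO.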
# [8] = biological target: Bile acid receptor (Homo sapiens) (UniProt Q96RI1); test: ATG_FXR_TRANS: Attagene TRANS-FACTORIAL HepG2 Assay for Farnesoid X Receptor (FXR) (AID 2282979); settings: HepG2 Attagene TRANS FXR-GAL4 reporter transcription;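 also: hits raise reporter mRNA above DMSO so AC50 marks FXR activation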
# Method in brief: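 Chimeric FXR-GAL4 activity in transiently transfected human HepG2 liver cells is scored as induction of reporter mRNA after 24 h of dosing. Detection uses RT-PCR with fluorescent labelling and capillary electrophoresis, with DMSO serving as baseline.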
# [9] = biological target: Oxysterols receptor LXR-alpha (Homo sapiens) (UniProt Q13133); test: ATG_LXRa_TRANS: Attagene TRANS-FACTORIAL HepG2 Assay for human Liver X Receptor alpha (LXRa) (AID 2282980); settings: HepG2 Attagene TRANS reporter, LXRa transactivation
# Method in brief: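 Transient HepG2 transfectants, 24 h dosing, RT-PCR/CE mRNA reporter quantitation; gain-of-signal vs DMSO.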
# [10] = biological target: Hepatocyte nuclear factor 4-alpha (Homo sapiens) (UniProt P41235); test: ATG_HNF4a_TRANS: Attagene TRANS-FACTORIAL HepG2 Assay for human Hepatocyte Nuclear Factor 4 alpha (HNF4a) (AID 2282982); settings: HepG2 HNF4a transactivation reporter, mRNA readout
# Method in brief: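 Gain-of-signal mRNA induction, relative to DMSO vehicle, was read after 24 h compound treatment of HepG2 cells bearing transfected GAL4-UAS reporters. Detection used RT-PCR, 6-FAM primer extension and capillary electrophoresis.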
# [11] = ATG_M_06_TRANS: Attagene TRANS-FACTORIAL HepG2 Assay for M06 Transcription Factor (Internal Marker) (AID 2282983); settings: HepG2 Attagene TRANS M06 internal marker reporter
# Method in brief: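 Measured by capillary electrophoresis of fluorescently labelled RT-PCR products, this endpoint reflects reporter mRNA in HepG2 cells harbouring exogenous NR-GAL4 reporter constructs after 24 h exposure, with DMSO as baseline.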
# [12] = ATG_M_32_TRANS: Attagene TRANS-FACTORIAL HepG2 Assay for M32 Transcription Factor (Internal Marker) (AID 2282984); settings: HepG2 Attagene TRANS M32 internal marker reporter;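 also: transcript level of a background control reporter unit measured by RT-PCR and capillary electrophoresis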
# Method in brief: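 Capillary electrophoresis of 6-FAM-labelled reporter fragments gives the signal; data fitted for gain over DMSO negative control. Source: HepG2 cells bearing transient multiple reporter transcription units, 24 h exposure.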
# [13] = biological target: Nuclear receptor subfamily 4 group A member 2 (Homo sapiens) (UniProt P43354); test: ATG_NURR1_TRANS: Attagene TRANS-FACTORIAL HepG2 Assay for human Nuclear Receptor Related Protein 1 (NURR1) (AID 2282985); settings: HepG2 Attagene TRANS reporter, mRNA readout
# Method in brief: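 HepG2 / transient MRTU transfection / 24 h compound exposure / RT-PCR + CE fluorescence of reporter mRNA / gain-of-signal vs DMSO.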
# [14] = biological target: Transcriptional activator Myb (Homo sapiens) (UniProt P10242); test: ATG_Myb_CIS: Attagene CIS-FACTORIAL HepG2 Assay for human Myeloblastosis (Myb) Proto-Oncogene Transcription Factor (AID 2282986; active = hit-call score of the fitted dose curve at least 0.9, where 1 is the maximum; inactive = score below 0.9); settings: HepG2 Attagene CIS-FACTORIAL Myb reporter transcription; actives raise or lower the signal
# Method in brief: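 Transiently transfected HepG2 cells carrying a multiplexed cis-promoter reporter set report endogenous Myb activity after 24 h compound exposure. Reporter mRNA is read by RT-PCR with capillary electrophoresis of fluorescent products, fitted bidirectionally against DMSO.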
# [15] = biological target: Nuclear respiratory factor 1 (Homo sapiens) (UniProt Q16656); test: ATG_NRF1_CIS: Attagene CIS-FACTORIAL HepG2 Assay for human Nuclear Respiratory Factor 1 (NRF1) Orphan Gene (AID 2282987; active = hit-call score of the fitted dose curve at least 0.9, where 1 is the maximum; inactive = score below 0.9); settings: HepG2 NRF1 cis-element reporter, Attagene multiplex; actives raise or lower the signal
# Method in brief: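 HepG2 cells transiently transfected with multiple cis-regulated reporter units, exposed 24 h. Reporter mRNAs measured by RT-PCR, fluorescent labelling, HpaI digestion and capillary electrophoresis; bidirectional fitting against DMSO.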
# [16] = biological target: Estrogen-related receptor gamma (Homo sapiens) (UniProt P62508); test: ATG_ERRg_TRANS: Attagene TRANS-FACTORIAL HepG2 Assay for human Estrogen-Related Receptor gamma (ERRg) (AID 2282977); settings: HepG2 Attagene TRANS reporter, ERRg transactivation;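 also: hits increase reporter signal over DMSO so potencies reflect activators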
# Method in brief: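 HepG2 cells transiently transfected with multiplexed GAL4-UAS reporter units and chimeric NR-Gal4 constructs were exposed to test chemicals for 24 h. Reporter mRNA was measured by RT-PCR, 6-FAM primer extension, HpaI digestion and capillary electrophoresis; gain-of-signal versus DMSO.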
# [17] = biological target: Steroid hormone receptor ERR1 (Homo sapiens) (UniProt P11474); test: ATG_ERRa_TRANS: Attagene TRANS-FACTORIAL HepG2 Assay for human Estrogen-Related Receptor alpha (ERRa) (AID 2282971); settings: HepG2 Attagene TRANS reporter, ERRa transactivation
# Method in brief: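 HepG2 cells were transiently transfected with multiple GAL4-UAS reporter units, then dosed with compound for 24 h. Total RNA was reverse-transcribed, reporter cDNA PCR-amplified and fluorescently labelled, and fragments resolved by capillary electrophoresis; induction was compared with DMSO.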
# [18] = ATG_GAL4_TRANS: Attagene TRANS-FACTORIAL HepG2 Assay for GAL4 (Internal Marker) (AID 2282976); settings: HepG2 Attagene TRANS GAL4 internal marker reporter
# Method in brief: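 Fluorescence from capillary electrophoresis of labelled RT-PCR products quantifies reporter mRNA induction after 24 h dosing of HepG2 cells carrying transfected GAL4-UAS reporter transcription units. Vehicle DMSO serves as baseline.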
# [19] = biological target: Oxysterols receptor LXR-beta (Homo sapiens) (UniProt P55055); test: ATG_LXRb_TRANS: Attagene TRANS-FACTORIAL HepG2 Assay for human Liver X Receptor beta (LXRb) (AID 2282981); settings: HepG2 Attagene TRANS GAL4-LXRb reporter, mRNA
# Method in brief: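 Gain-of-signal mRNA reporter endpoint, DMSO as negative control. Transiently transfected HepG2 cells carrying the NR-Gal4 chimera and GAL4-UAS reporter units were treated 24 h; transcripts quantified by RT-PCR and capillary electrophoresis fluorescence.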
# [20] = ATG_M_19_TRANS: Attagene TRANS-FACTORIAL HepG2 Assay for M19 Transcription Factor (Internal Marker) (AID 2282974); settings: HepG2 Attagene TRANS-FACTORIAL M19 internal marker reporter
# Method in brief: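 HepG2 transiently transfected with GAL4-UAS multiplex reporter constructs, exposed 24 h; reporter RNA quantified by RT-PCR, 6-FAM labeling, HpaI digestion and capillary electrophoresis; internal background marker fitted upward versus DMSO.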
# Transcriptional activator Myb (Homo sapiens), sequence (P10242 whole entry, looked up): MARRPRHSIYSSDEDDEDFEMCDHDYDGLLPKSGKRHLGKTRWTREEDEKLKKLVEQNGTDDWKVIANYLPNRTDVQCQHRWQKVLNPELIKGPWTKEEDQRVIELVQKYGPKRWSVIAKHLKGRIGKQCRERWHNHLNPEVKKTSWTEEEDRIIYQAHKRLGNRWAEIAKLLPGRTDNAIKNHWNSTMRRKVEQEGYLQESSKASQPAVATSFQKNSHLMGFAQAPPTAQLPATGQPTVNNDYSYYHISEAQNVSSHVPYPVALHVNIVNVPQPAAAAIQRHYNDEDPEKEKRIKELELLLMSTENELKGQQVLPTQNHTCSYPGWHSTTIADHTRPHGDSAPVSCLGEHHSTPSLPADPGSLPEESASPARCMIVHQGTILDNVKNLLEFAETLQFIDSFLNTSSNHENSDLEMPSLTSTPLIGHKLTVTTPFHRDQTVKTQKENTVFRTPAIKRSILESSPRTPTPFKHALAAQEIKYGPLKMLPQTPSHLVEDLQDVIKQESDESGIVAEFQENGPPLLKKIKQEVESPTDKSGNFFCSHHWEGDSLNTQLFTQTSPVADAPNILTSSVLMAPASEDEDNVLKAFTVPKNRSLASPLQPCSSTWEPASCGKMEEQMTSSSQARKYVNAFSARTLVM
# Nuclear receptor subfamily 4 group A member 2 (Homo sapiens), sequence (P43354 whole entry, looked up): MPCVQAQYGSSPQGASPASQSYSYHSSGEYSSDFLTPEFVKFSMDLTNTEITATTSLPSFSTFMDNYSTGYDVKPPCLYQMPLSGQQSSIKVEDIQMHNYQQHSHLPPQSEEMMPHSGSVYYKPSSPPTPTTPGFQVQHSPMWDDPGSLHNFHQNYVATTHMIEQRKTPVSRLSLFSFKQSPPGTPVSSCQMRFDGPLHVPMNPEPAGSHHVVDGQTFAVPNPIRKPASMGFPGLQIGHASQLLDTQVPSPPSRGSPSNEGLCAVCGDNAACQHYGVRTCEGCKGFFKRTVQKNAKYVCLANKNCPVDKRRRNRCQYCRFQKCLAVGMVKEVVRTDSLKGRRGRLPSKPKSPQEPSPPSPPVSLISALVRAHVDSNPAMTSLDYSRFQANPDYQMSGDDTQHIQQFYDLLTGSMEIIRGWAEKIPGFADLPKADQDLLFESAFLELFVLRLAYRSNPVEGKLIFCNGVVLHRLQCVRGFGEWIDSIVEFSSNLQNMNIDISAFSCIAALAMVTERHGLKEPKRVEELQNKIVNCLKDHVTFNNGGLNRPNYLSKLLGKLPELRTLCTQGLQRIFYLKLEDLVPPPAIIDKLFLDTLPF
# Nuclear receptor subfamily 1 group I member 3 (Homo sapiens), sequence (Q14994 whole entry, looked up, the tested form may be a part): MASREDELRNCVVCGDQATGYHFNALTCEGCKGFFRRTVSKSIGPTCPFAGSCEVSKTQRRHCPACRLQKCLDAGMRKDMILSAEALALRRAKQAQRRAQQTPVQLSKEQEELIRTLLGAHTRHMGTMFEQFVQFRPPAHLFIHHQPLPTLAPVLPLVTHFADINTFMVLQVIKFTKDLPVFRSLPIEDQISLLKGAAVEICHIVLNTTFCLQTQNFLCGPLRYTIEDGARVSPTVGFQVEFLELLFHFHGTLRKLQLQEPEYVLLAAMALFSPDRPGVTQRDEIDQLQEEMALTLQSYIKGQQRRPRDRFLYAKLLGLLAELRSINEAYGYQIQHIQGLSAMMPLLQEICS
# Nuclear respiratory factor 1 (Homo sapiens), sequence (Q16656 whole entry, looked up): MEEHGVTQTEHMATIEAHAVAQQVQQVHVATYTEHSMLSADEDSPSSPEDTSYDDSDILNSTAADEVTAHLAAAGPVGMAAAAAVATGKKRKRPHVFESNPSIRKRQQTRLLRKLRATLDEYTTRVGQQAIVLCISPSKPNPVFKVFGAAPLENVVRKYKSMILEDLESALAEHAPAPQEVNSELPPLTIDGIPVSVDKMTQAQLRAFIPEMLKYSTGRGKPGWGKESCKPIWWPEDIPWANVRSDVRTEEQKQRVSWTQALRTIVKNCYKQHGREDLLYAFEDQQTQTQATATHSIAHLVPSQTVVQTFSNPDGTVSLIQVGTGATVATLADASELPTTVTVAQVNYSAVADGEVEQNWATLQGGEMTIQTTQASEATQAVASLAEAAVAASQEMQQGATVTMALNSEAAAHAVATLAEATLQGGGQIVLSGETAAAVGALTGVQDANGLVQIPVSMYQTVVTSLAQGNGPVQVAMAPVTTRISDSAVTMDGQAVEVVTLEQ
# Estrogen receptor (Homo sapiens), sequence (P03372 whole entry, looked up, the tested form may be a part): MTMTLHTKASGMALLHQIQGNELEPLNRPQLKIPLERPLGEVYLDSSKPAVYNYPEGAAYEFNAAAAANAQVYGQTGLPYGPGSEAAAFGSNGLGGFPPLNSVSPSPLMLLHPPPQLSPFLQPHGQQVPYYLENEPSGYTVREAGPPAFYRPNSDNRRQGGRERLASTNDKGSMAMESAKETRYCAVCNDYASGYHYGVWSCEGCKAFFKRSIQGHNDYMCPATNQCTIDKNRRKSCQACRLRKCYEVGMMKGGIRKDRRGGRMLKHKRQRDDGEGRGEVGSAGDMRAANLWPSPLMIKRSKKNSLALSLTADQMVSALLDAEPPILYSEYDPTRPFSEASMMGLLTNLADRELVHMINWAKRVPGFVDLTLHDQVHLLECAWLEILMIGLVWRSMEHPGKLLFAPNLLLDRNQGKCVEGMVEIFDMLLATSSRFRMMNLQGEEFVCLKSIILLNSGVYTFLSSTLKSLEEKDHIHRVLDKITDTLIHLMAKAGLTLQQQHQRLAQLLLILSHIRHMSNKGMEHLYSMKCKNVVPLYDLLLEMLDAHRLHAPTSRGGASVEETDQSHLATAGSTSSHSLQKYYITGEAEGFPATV
# Hepatocyte nuclear factor 4-alpha (Homo sapiens), sequence (P41235 whole entry, looked up, the tested form may be a part): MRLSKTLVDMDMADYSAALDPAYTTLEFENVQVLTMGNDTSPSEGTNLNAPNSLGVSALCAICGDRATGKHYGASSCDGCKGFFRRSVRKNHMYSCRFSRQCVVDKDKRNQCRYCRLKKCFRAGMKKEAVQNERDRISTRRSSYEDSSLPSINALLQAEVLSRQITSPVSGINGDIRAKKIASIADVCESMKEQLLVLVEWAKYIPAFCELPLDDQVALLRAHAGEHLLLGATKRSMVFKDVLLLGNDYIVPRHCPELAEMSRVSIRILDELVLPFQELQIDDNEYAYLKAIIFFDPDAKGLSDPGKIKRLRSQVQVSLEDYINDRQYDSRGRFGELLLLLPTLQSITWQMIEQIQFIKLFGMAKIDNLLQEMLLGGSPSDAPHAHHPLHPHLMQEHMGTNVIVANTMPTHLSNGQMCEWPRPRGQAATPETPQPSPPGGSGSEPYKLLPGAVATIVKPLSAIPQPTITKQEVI
# Oxysterols receptor LXR-beta (Homo sapiens), sequence (P55055 whole entry, looked up, the tested form may be a part): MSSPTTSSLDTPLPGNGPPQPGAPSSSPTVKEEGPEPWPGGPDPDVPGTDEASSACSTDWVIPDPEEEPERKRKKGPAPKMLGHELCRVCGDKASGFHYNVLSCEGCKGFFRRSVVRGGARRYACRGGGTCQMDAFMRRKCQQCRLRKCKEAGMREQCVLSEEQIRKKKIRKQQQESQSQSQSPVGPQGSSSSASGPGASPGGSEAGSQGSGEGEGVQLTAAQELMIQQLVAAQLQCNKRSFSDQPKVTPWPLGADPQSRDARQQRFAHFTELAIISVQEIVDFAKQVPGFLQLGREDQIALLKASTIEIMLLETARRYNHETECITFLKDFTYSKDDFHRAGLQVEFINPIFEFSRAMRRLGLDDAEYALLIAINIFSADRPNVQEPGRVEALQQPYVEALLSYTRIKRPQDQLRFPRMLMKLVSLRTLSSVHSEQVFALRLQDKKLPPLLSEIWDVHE
# Bile acid receptor (Homo sapiens), sequence (Q96RI1 whole entry, looked up, the tested form may be a part): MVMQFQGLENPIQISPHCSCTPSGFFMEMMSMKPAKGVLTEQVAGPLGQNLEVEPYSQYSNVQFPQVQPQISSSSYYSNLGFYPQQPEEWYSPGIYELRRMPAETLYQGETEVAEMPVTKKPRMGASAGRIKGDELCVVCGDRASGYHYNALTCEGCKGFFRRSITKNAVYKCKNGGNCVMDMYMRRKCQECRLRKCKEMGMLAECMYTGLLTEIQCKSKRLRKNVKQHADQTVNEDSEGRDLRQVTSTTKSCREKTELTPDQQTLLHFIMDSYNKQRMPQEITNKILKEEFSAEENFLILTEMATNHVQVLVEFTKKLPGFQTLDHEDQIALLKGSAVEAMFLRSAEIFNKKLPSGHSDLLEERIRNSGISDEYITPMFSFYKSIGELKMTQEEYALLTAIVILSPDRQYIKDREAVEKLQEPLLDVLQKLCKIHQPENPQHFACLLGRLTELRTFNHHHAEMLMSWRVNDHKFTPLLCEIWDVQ
# X-box-binding protein 1 (Homo sapiens), sequence (P17861 whole entry, looked up): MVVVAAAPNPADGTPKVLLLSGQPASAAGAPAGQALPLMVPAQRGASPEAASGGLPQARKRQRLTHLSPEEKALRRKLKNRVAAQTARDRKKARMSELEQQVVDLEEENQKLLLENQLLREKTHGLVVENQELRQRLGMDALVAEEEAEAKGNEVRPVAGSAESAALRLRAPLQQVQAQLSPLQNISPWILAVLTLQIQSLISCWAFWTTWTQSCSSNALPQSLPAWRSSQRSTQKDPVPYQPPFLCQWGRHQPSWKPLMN
# Estrogen-related receptor gamma (Homo sapiens), sequence (P62508 whole entry, looked up, the tested form may be a part): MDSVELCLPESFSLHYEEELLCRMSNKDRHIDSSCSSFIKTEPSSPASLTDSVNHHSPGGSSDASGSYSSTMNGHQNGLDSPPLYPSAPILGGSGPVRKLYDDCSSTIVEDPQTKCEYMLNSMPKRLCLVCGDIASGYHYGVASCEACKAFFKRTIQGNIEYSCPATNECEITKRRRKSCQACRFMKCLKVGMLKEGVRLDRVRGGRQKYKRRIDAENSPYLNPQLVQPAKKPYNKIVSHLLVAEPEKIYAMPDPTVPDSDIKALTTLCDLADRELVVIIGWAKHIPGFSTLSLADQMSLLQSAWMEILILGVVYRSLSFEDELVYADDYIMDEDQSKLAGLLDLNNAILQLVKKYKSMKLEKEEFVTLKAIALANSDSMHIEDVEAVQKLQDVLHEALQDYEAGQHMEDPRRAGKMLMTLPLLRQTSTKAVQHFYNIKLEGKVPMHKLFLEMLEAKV
smiles,measurement,setting,value
Nc1nc2ccccc2[nH]1,outcome,[1],inactive
same,outcome,[2],inactive
same,outcome,[3],inactive
same,outcome,[4],inactive
same,outcome,[5],inactive
same,outcome,[6],inactive
same,outcome,[7],inactive
same,outcome,[8],inactive
same,outcome,[9],inactive
same,outcome,[10],inactive
same,outcome,[11],inactive
same,outcome,[12],inactive
same,outcome,[13],inactive
same,outcome,[14],inactive
same,outcome,[15],inactive
O=S(=O)(Oc1ccc(Cl)cc1Cl)c1ccccc1,outcome,[1],inactive
same,AC50,[2],63.4 µM (active)
same,AC50,[3],6.51 µM (active)
same,outcome,[4],inactive
same,AC50,[5],5.33 µM (active)
same,outcome,[6],inactive
same,outcome,[16],inactive
same,outcome,[11],inactive
same,AC50,[13],35.4 µM (active)
same,outcome,[14],inactive
same,outcome,[15],inactive
NC(=O)N=NC(N)=O,outcome,[1],inactive
same,outcome,[2],inactive
same,outcome,[3],inactive
same,outcome,[4],inactive
same,outcome,[17],inactive
same,outcome,[6],inactive
same,outcome,[18],inactive
same,outcome,[8],inactive
same,outcome,[19],inactive
same,outcome,[10],inactive
same,outcome,[11],inactive
same,outcome,[14],inactive
same,outcome,[15],inactive
[Cl][Bi]([Cl])([c]1ccccc1)([c]1ccccc1)[c]1ccccc1,outcome,[1],inactive
same,outcome,[2],inactive
same,outcome,[3],inactive
same,outcome,[4],inactive
same,AC50,[6],6.04 µM (active)
same,outcome,[20],inactive
same,outcome,[19],inactive
same,outcome,[10],inactive
same,outcome,[12],inactive
same,outcome,[13],inactive
same,outcome,[14],inactive
same,outcome,[15],inactive
C=CCOc1c(Br)cc(Br)cc1Br,outcome,[1],inactive
same,outcome,[2],inactive
same,AC50,[3],23.7 µM (active)
same,outcome,[4],inactive
same,AC50,[5],15.7 µM (active)
same,outcome,[6],inactive
same,outcome,[16],inactive
same,outcome,[8],inactive
same,outcome,[19],inactive
same,outcome,[11],inactive
same,outcome,[12],inactive
same,outcome,[14],inactive
O=C(O)c1cc(Cl)cc([N+](=O)[O-])c1Cl,outcome,[1],inactive
same,outcome,[2],inactive
same,outcome,[3],inactive
same,outcome,[4],inactive
same,outcome,[6],inactive
same,outcome,[20],inactive
same,outcome,[18],inactive
same,outcome,[10],inactive
same,outcome,[11],inactive
same,outcome,[12],inactive
same,outcome,[14],inactive
same,outcome,[15],inactive
CC(=O)NS(=O)(=O)c1ccc(N)cc1,outcome,[1],inactive
same,outcome,[2],inactive
same,outcome,[3],inactive
same,outcome,[4],inactive
same,outcome,[5],inactive
same,outcome,[6],inactive
same,outcome,[18],inactive
same,outcome,[9],inactive
same,outcome,[19],inactive
same,outcome,[10],inactive
same,outcome,[11],inactive
same,outcome,[14],inactive
same,outcome,[15],inactive
OC1OCCOC1O (stereo not given),outcome,[1],inactive
same,outcome,[2],inactive
same,outcome,[3],inactive
same,outcome,[4],inactive
same,outcome,[5],inactive
same,outcome,[6],inactive
same,outcome,[18],inactive
same,outcome,[11],inactive
same,outcome,[12],inactive
same,outcome,[14],inactive
same,outcome,[15],inactive
CCC(C)OC(=O)c1ccc(O)cc1 (stereo not given),outcome,[1],inactive
same,outcome,[2],inactive
same,AC50,[3],62.7 µM (active)
same,outcome,[4],inactive
same,outcome,[17],inactive
same,outcome,[6],inactive
same,outcome,[16],inactive
same,outcome,[7],inactive
same,outcome,[19],inactive
same,outcome,[10],inactive
same,outcome,[11],inactive
same,outcome,[12],inactive
same,outcome,[13],inactive
same,outcome,[14],inactive
same,outcome,[15],inactive
CCCCCCOc1cc(C)c(O)c(C)c1C,outcome,[1],inactive
same,outcome,[2],inactive
same,AC50,[3],9.58 µM (active)
same,outcome,[4],inactive
same,outcome,[6],inactive
same,outcome,[16],inactive
same,outcome,[11],inactive
same,outcome,[13],inactive
same,outcome,[14],inactive
same,outcome,[15],inactive
CC(=O)Oc1ccc(C(C)=O)cc1,outcome,[1],inactive
same,outcome,[2],inactive
same,outcome,[3],inactive
same,outcome,[4],inactive
same,outcome,[6],inactive
same,outcome,[20],inactive
same,outcome,[8],inactive
same,outcome,[19],inactive
same,outcome,[12],inactive
same,outcome,[13],inactive
same,outcome,[14],inactive
